BAZ2B block – qHTS Assay for Inhibitors of BAZ2B. Bromodomain adjacent to zinc finger domain protein 2B (Homo sapiens), Q9UIF8. AlphaScreen BAZ2B-H3K14Ac peptide displacement. Potency, µM (titrated, usually from 114 µM), without a hit: at the top dose activity change, negative = inhibition, usual class: inhibitors. 360,000 tested, 4.4% active. AID 504333, 2011; also: potency is read from the fitted curve at half-maximal effect; % is scaled to controls: 0 for no effect and ±100 for the full control effect; nearly all actives have a fitted effect of over 60% in size
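BAZ2B (50 nM) with biotin-H3(5-23)K14Ac peptide (50 nM) in PBS pH 7.4, 0.01% Tween-20, preformed 30 min, then compound 30 min at room temperature; top concentration 110uM. AlphaScreen streptavidin donor/nickel chelate acceptor beads (10 ug/mL final), 20 min dark, signal read.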
CtBP-E1A inh – qHTS Assay for Inhibitors of the CtBP/E1A Interaction. 340,000 tested, 0.49% active. activity change, % (test concentration not listed). AID 651724, 2012. AlphaScreen GST-E1A/His-CtBP binding, 1536-well; active compounds read low; in the data active = activity change below about -65%; inconclusive = mostly about -30% to -63%; also: % is scaled to controls: 0 for no effect and ±100 for the full control effect
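AlphaScreen with 125 nM GST-E1A and 125 nM His-CtBP (5X stocks) in Tris pH 8.0, 300 mM NaCl, BSA, Tween 20, TCEP. Compounds preincubated 2 h at 37 deg C, then glutathione donor/nickel acceptor beads added for 1 h at 37 deg C in dark.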
G9a block – qHTS Assay for Inhibitors of Histone Lysine Methyltransferase G9a; 350,000 tested, 8.8% active; AID 504332, 2011; Potency, µM (series often up to 102 µM), for inactives: at the top dose activity, negative = inhibition, actives largely listed as inhibitors; G9a H3K9 monomethylation, AlphaScreen, 2 h; also: potency is read from the fitted curve at half-maximal effect; % is scaled to controls: 0 for no effect and ±100 for the full control effect; nearly all actives have a fitted effect of over 75% in size
Target sequence (Q96KQ7 913-1193 limits assumed): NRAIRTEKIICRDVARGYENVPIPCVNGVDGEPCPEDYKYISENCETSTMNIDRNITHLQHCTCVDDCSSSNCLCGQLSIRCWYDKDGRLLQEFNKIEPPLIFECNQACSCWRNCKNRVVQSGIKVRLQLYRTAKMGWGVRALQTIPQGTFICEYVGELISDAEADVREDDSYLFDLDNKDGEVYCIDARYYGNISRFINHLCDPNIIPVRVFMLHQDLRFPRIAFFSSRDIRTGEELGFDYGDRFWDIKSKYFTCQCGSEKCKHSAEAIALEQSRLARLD
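Quantitative HTS format: methyltransferase activity on a biotin-tagged H3K9 peptide is measured by AlphaScreen, using a rabbit anti-monomethyl-H3K9 antibody with streptavidin donor and anti-IgG acceptor beads. Final levels are 20 nM enzyme, 500 nM peptide, 20 uM SAM; 2 h RT.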
HP1b binding inh – HTS for Inhibitors of HP1-beta Chromodomain Interactions with Methylated Histone Tails | Chromobox protein homolog 1 (Homo sapiens), P83916 | AlphaScreen HP1-beta / biotin-H3K9me3 peptide binding | Potency, µM (doses to about 114 µM), inactives show top-dose activity change, negative = inhibition, actives largely listed as inhibitors | 390,000 tested, 0.56% active; also: potency is read from the fitted curve at half-maximal effect; nearly all actives have a fitted effect of over 70% in size
Target sequence (P83916 whole entry, looked up): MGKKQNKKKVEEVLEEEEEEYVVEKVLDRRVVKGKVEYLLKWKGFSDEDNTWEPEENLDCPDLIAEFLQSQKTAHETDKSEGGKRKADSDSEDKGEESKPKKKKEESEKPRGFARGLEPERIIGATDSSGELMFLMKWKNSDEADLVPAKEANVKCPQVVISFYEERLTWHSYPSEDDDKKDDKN
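Compound inhibition of the preformed complex between 50 nM HP1-beta and 50 nM biotinylated H3K9me3 peptide was read by AlphaScreen. Buffer was PBS pH 7.4 with 0.01% Tween-20. Incubations ran 30 min at room temperature, with 10 ug/mL donor/acceptor beads.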
JMJD2A Tudor – qHTS Assay for Inhibitors of JMJD2A-Tudor Domain; Lysine-specific demethylase 4A (Homo sapiens), O75164; AlphaScreen JMJD2A-Tudor / H3K4me3 peptide binding; Potency, µM (titrated, usually from 114 µM), without a hit: top-dose activity change, negative = inhibition, hits mostly inhibitors; 390,000 tested, 4.4% active; AID 504339, 2011; also: potency is read from the fitted curve at half-maximal effect; % is scaled to controls: 0 for no effect and ±100 for the full control effect; nearly all actives have a fitted effect of over 50% in size
Six1-Eya2 blk – qHTS Assay for Inhibitors of the Six1/Eya2 Interaction | AID 651725, 2012 | 360,000 tested, 0.56% active | AlphaScreen GST-Six1/His-Eya2 binding, biochemical; active compounds read low | activity change, % (test concentration not listed); in the data active = activity change below about -65%; inconclusive = mostly about -30% to -63%; also: % is scaled to controls: 0 for no effect and ±100 for the full control effect
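Six1/Eya2 binding was read as AlphaScreen signal after compounds were pinned into GST-Six1 plus His-tagged Eya2 (5X stock 250/500 nM) in pH 8.0 Tris/NaCl/TCEP buffer, beads added, then incubated 1 h, 37 C, dark.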
* hit, by the source's call; ? = inconclusive; nt = no result shown; [ ] = dose if it differs, or a comment. Shown are actives, neighbours in structure and some others; about 10% of the full set was active somewhere. Unless noted, calls follow the shape of the dose curve; as a rule, active = well fitted inhibition curve with a large enough effect; inconclusive = small, poorly fitted or top-dose-only effect; inactive = no such curve, though single readings can be large or run the other way.

SMILES | BAZ2B block | CtBP-E1A inh | G9a block | HP1b binding inh | JMJD2A Tudor | Six1-Eya2 blk
c1ccc(CCCN2CCN(c3ccccc3)CC2)cc1 | -29% | -1 | ? | 12% | ? | -10
COc1ccc(N(Cc2cc(=O)[nH]c3ccccc23)C(=O)c2ccco2)cc1 | 1% | -22 | 50µM* | 10% | ? | 0
Cc1ccc(-n2cccc2C(=O)NS(=O)(=O)c2ccc(C)cc2)cc1 | -34% | 2 | -37% | 50% | -18% | -1
C#CCCC(=O)c1ccccc1/C=[N+](\[O-])c1ccccc1 | -9% | -4 | 0%[0.501 µM] | 9% | ? | 5
N#Cc1ccc(NC(=O)Cn2c3[n+](c4ccc(C(F)(F)F)cc42)CCCCC3)cc1 | -13% | 3 | ? | -8% | 14µM* | 10
O=C(COC(=O)c1ccccc1OC(F)F)Nc1ccc(N2CCCCC2)cc1 | -6% | 0 | 7.9µM* | 5% | -23% | -2
Cc1[nH]c2ccccc2c1Cc1nnc(SCC(N)=O)o1 | -2% | 5 | -8%[59 µM] | 43% | -14% | 1
O=C(O)c1ccc(NS(=O)(=O)c2cc(Cl)ccc2Cl)cc1 | -20% | 6 | -5% | 47% | 1% | 1
O=c1oc(-c2cccc([N+](=O)[O-])c2)nc2ccccc12 | -35% | 5 | 45µM* | -12% | -19% | -22
Cc1ccc(C)c(N2CCN(C(=O)c3ccc4[nH]c(C)c(C)c4c3)CC2)c1 | -13% | nt | -8%[59 µM] | -17% | 79µM* | nt
Cc1ccccc1S(=O)(=O)NC(=O)C1(C)CCN1C(=O)CCc1ccc(Cl)cc1Cl (stereo not given) | nt | 4 | nt | nt | nt | 6
C=CCNc1ccc(N2C(=O)C3CCC(C)CC3C2=O)cc1[N+](=O)[O-] (stereo not given) | ? | nt | 50µM* | nt | nt | nt
O=C1CCCc2c1cc(-c1ccccc1)n2-c1ccccc1 | 25µM* | ? | 45µM* | ? | 40µM* | ?
COc1cc(OC)c(C(=O)OCC(=O)NCCc2ccccc2)cc1OC | -22% | 1 | 0% | 44% | -7% | -8
O=C(O)c1c2c(nc3ccc(S(=O)(=O)N4CCC(C(=O)NC5CCCC5)CC4)cc13)CCCCC2 | -6% | 3 | ? | 21% | -25% | 2
Cc1ccn2c(Cc3ccccc3)c(-c3ccc(F)cc3)nc2c1 | nt | -2 | nt | nt | nt | -8
FC(F)(F)c1cc(-c2cccs2)nc2cc(-c3cccs3)nn12 | 5% | nt | 31% | 48% | 10% | 8
Cc1ccc(C)c(N2CCN(S(=O)(=O)c3c(C(=O)N4CCC(C)CC4)c(C)n(C)c3C)CC2)c1 | 50µM* | nt | 10%[12.7 µM] | -10% | ? | nt
CCOC(=O)C1CCN(CC(C)(C)NS(=O)(=O)c2ccc(Cl)cc2)CC1 | 50µM* | 0 | 11µM* | 79µM* | 3.2µM* | -10
COc1cc(OC)cc(C(=O)OCC(=O)Nc2ccc(N3CCCCC3)cc2)c1 | -6% | 0 | 10µM* | 30% | 0% | -2
O=C(N/N=C/C=C\c1ccco1)c1cccs1 | 45µM* | -1 | ? | 7% | -23% | -20
COC(=O)[C@H](Cc1ccccc1)NC(=O)NCCc1ccc(OC)cc1 | -1% | 2 | 24% | 39% | 3% | 9
O=C(O)/C=C/C(=O)N1CCN(C(=O)/C=C/C(=O)O)CC1 | -5% | -23 | -20%[59 µM] | -11% | ? | 1
O=C1/C(=C/c2ccc3c(c2)OCO3)SC(=S)N1CCC(=O)N(CCO)c1ccccc1 | nt | -5 | nt | nt | nt | -16
CCN(CC)C(=O)c1sc2nc(-c3ccccn3)[nH]c(=O)c2c1C | nt | -88* | nt | 25% | 28µM* | -90*
SMILES | BAZ2B block | CtBP-E1A inh | G9a block | HP1b binding inh | JMJD2A Tudor | Six1-Eya2 blk
CCN(CC)Cc1c(NC(=O)c2ccccc2)sc(C)c1C | -22% | -2 | ? | 8% | -32% | 6
CCN(CC)S(=O)(=O)c1ccc2oc(Nc3ccc(OC)cc3OC)nc2c1 | ? | 11 | -7% | 18% | -17% | -16
CSc1ccc(CCNC(=O)NCc2noc3ccccc23)cc1 | -25% | nt | -1%[59 µM] | 27% | -14% | nt
Cc1ccc2cc(COC(=O)c3ccncc3)c(=O)[nH]c2c1 | 12% | 0 | 50µM* | 8% | -14% | 1
COCCCNC(=S)Nc1ccc(N2CCCCC2)cc1 | ? | -6 | ? | 15% | -13% | -11
Cc1nc(Nc2cccc(Cl)c2)c2oc3ccccc3c2n1 | -27% | 3 | 71µM* | 11% | -9% | 2
CCNC(=S)N(Cc1ccco1)Cc1cc2cc3c(cc2[nH]c1=O)OCCO3 | 7% | -9 | 18%[59 µM] | 27% | 10% | -11
COc1ccc(C2c3c(nc(CCCc4ccccc4)[nH]c3=O)Oc3ccc4ccccc4c32)cc1OC (stereo not given) | nt | nt | nt | nt | -33% | nt
CCn1c2ccccc2c2nnc(SCC(=O)N(C)C3CCS(=O)(=O)C3)nc21 (stereo not given) | -17% | -1 | ? | 23% | -6% | 0
CCCC(C(=O)O)N1C(=O)/C(=C2\C(=O)N(C)c3ccccc32)SC1=S (stereo not given) | 45µM* | 4 | 20µM* | -37% | ? | 1
CC(=O)c1cc(-c2ccccc2)n(CC(=O)NC(C)(C)C)c1C | 50µM* | nt | -32% | 9% | -19% | 0
Cc1n[nH]c(=O)c2c(NC(=O)COC(=O)c3cccc(OC(F)F)c3)oc(C)c12 | 15% | -17 | 10µM* | 44% | -10% | 10
